Source: PubChem
NTR1 agonist = agonists of human neurotensin receptor NTR1; activation, % at 20 µM; P30989; actives 0.17% (n = 330,000); NTR1-U2OS beta-arrestin-GFP spot imaging, agonist mode;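 active = activation at or above 40% of the spot to cytoplasm intensity ratio, with at least 20 cells analyzed; inconclusive = wells under 20 cells, flagged as cytotoxic or low count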;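 note: 0% = DMSO without peptide and 100% = 100 nM NTR1 peptide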
AI-2 QS mod = Vibrio harveyi AI-2 quorum sensing modulation; activity change, % at 7.5 µM; Vibrio harveyi JMH597 AI-2 luminescence/OD600 ratio, 9 h; active compounds read low; strain lacks LuxN and CqsS sensors; 0 = neutral-control median; actives 0.4% (n = 300,000); in the data active = activity change below about -75%, passing the limit was not always enough; inconclusive = no clear call, values can overlap the other calls;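 note: luminescence divided by OD600 gain over 9 h not by final OD600 alone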
DSG3 Ab inh = blocks pemphigus antibody binding to human desmoglein-3 | DSG3-coupled beads, scFv-anti-DSG3-GFP binding, flow cytometry; active compounds read low | binding (percent of control), % at 10 µM | actives 0.48% (n = 310,000) | AID 588358;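 active = binding more than 3 SD below its plate's average and above zero; inconclusive = below that plate limit but binding exactly zero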;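 note: hits lower antibody fragment binding to DSG3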
VLA-4 inh = inhibition in a human VLA-4 binding assay. actives 0.2% (n = 330,000). inhibition, % (about 7 µM as worked out from the volumes in the protocol). VLA-4 expressing cells, ligand binding flow cytometry. AID 2557. P13612; in the data active = inhibition above about 50%
Target sequence (P13612 whole entry, looked up): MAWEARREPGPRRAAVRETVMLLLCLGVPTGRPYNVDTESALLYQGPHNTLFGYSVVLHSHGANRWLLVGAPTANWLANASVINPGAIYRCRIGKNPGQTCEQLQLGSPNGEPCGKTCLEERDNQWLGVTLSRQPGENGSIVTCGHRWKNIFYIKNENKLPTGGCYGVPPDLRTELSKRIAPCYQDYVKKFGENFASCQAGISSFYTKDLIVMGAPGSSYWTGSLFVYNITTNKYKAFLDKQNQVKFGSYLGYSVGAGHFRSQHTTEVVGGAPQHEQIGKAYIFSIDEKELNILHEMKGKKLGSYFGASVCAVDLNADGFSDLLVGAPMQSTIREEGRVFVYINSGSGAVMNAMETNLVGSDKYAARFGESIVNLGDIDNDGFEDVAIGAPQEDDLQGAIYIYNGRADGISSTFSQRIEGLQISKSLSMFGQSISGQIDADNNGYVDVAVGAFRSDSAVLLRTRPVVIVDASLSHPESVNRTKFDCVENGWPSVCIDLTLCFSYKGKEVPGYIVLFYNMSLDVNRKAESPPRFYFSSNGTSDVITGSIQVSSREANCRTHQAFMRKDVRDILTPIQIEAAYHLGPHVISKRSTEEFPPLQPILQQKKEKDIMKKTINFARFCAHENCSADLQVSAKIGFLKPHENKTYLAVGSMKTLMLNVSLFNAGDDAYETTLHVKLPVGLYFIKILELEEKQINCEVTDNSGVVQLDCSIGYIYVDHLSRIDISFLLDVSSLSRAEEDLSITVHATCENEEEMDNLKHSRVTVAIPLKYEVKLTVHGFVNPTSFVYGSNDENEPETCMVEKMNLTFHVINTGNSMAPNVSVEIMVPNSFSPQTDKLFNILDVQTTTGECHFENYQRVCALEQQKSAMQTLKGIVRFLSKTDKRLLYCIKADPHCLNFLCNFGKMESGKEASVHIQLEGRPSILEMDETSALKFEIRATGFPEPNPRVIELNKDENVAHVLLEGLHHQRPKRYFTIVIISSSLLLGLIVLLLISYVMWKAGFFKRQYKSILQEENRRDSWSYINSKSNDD
JMH597 growth rt = retest Vibrio harveyi JMH597 growth inhibition; shares compounds with AI-2 QS mod; OD600 absorbance, 9 h; lacks LuxN and CqsS sensors; growth inhibition, % at 7.5 µM; actives 1% (n = 750);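 active = every replicate shows growth inhibition above 50%; inconclusive = at least half, but not all, replicates pass that cutoff; inactive = fewer than half of replicates pass it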
BB721 lum counter = retest counter-screen: BB721 constitutive quorum sensing luminescence decrease; shares compounds with AI-2 QS mod; Vibrio harveyi BB721 luminescence, 9 h; inhibition, % at 7.5 µM; actives 95% (n = 750);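 active = inhibition above about 80% in every replicate, not just on average, limit read from the data; inconclusive = at least half of replicates past the limit, but not all; inactive = fewer than half of replicates past the limit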
BB721 growth rt = retest Vibrio harveyi BB721 growth inhibition. shares compounds with AI-2 QS mod. OD600 absorbance, 9 h. growth inhibition, % at 7.5 µM. actives 3% (n = 750). AID 2728;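 active = every replicate shows growth inhibition above 50%; inconclusive = at least half but not all replicates above 50% inhibition; inactive = under half of replicates above 50% inhibition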
AI-2 QS JMH597 = Vibrio harveyi AI-2 signaling luminescence modulation – JMH597 strain, confirmation | actives 97% (n = 750) | inhibition, % at 7.5 µM | shares compounds with AI-2 QS mod | Vibrio harveyi JMH597 AI-2 quorum sensing luminescence, 9 h; luxN and CqsS knockout, AI-2 only;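 active = every replicate shows more than 75% inhibition of signal versus neutral control wells; inconclusive = half to three quarters of replicates exceed 75% inhibition; inactive = fewer than half of replicates exceed 75% inhibition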
VLA-4 mod pick = human VLA-4 allosteric modulation in cherry picked compounds; shares compounds with VLA-4 inh; U937 cells, HUTS-21 LIBS mAb binding, flow cytometry; LDV ligand present at threefold Kd; inhibition, % at 6.7 µM; actives 2% (n = 1,300); AID 2813; in the data active = inhibition above about 40%;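 note: 0% = ligand without compound and 100% = no ligand background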
* hit, by the source's call; i = inactive; ? = inconclusive; / = not tested or not shown. Only some compounds are listed: those with a hit (about 1.1% of all), similar ones and a draw of the others.

SMILES	NTR1 agonist	AI-2 QS mod	DSG3 Ab inh	VLA-4 inh	VLA-4 mod pick	others
c1ccc(C(c2ccccc2)N2CCN(Cc3nc(-c4cnccn4)no3)CC2)cc1	1	0	95	5	/
O=C(Nc1cccc(Cl)c1)OCc1cnc(Cl)s1	1	?	112	2	13	JMH597 growth rt=18;BB721 lum counter=92*;BB721 growth rt=22;AI-2 QS JMH597=92*
CC1(C)C(=O)Nc2ccccc2N1C(=O)COC(=O)Cc1ccccc1F	-2	/	96	0	/
CC(=O)Nc1ccc(S(=O)(=O)CC(=O)CS(=O)(=O)c2ccc(NC(C)=O)cc2)cc1	/	/	105	/	/
Nc1ccc(-c2nc3ccc(N)cc3[nH]2)cc1	1	6	90	29	/
COC(=O)c1ccccc1-c1c2ccc(=N)cc-2oc2cc(N)ccc12	-5	/	i	/	/
CCN(CC)C(=O)Cn1ncc2c1-c1ccccc1OC2	1	10	105	-12	/
O=C(c1cc(COc2cccc(C(F)(F)F)c2)on1)N1CCc2ccccc2C1	4	-48	/	4	/
Cc1ccc(C2(C)NC(=O)N(CC(=O)NCCC3=CCCCC3)C2=O)cc1 (stereo unspecified)	-4	-74	/	0	/
COc1ccc(CNC(=O)N2[C@H]3CC[C@@H]2C=C(c2ccc(F)cc2OCc2ccccc2)C3)cc1OC	/	/	109	/	/
Cc1cc(SCc2ccc([N+](=O)[O-])cc2)nc(=O)[nH]1	2	10	90	-4	/
COc1ccccc1C(=O)Nc1ccnn1C1CCN(C2CCCCC2)CC1	/	/	111	/	/
COc1cccc(-c2sc3ccc(OC)cc3c2-c2ccc(OCCN3CCOCC3)cc2)c1	4	/	110	19	7
CCOC(=O)Cn1cc(/C=C/[N+](=O)[O-])c2ccccc21	2	7	106	4	/
CCOc1ccc(N(CC(=O)Nc2ccc(C)c(C)c2)S(=O)(=O)c2c(C)[nH]c(=O)[nH]c2=O)cc1	-1	22	89	-1	-8
COC(=O)c1sc(NC(=O)CN2CCN(c3cccc(Cl)c3)CC2)c(C(=O)OC)c1C	/	/	99	/	/
Cc1[nH]nc(-c2cccnc2)c1N=NN(C)C	/	/	96	/	/
Cc1ccc(S(=O)(=O)C(NC(=O)c2ccccc2)=C(Cl)Cl)cc1	-2	17	?	54*	-1
Cc1ccc(/C=N/NC(=O)CNC(=O)c2cccc([N+](=O)[O-])c2C)o1	0	5	104	58*	5
Cc1ccc(NC(=O)CN2CCc3cc4c(cc3C2)OCCCO4)cc1	0	5	100	55*	3
COc1ccc(NS(=O)(=O)c2ccc(Cl)c(N)c2)cc1Br	1	16	105	4	-4
COC(=O)[C@]1(Cc2ccccc2)N[C@H](CN(C)S(=O)(=O)c2ccc(C(F)(F)F)cc2)[C@@H]2C(=O)N(Cc3ccccc3)C(=O)[C@@H]21	4	/	103	29	-10
Cc1oc(-c2ccccc2Cl)nc1CS(=O)CC(=O)NCc1ccc2c(c1)OCO2 (stereo unspecified)	0	6	82	4	/
Cc1cc(NC(=O)Cn2c(=O)oc3ccc(Cl)cc32)no1	1	17	99	7	/
Cc1c(NC(=O)Nc2ccccc2)c(=O)n(-c2ccccc2)n1C	/	10	105	-21	/
CC(C)NC(=O)CCCc1ccccc1	0	-4	97	5	/
CC(C)(C)OC(=O)N1CCC(C(=O)Nc2cccc(C(=O)NCc3ccccc3)c2)CC1	/	/	102	/	/
